According to the supplement of paper PMC6279402:
Counter-ions that a name gives are not always drawn. ± gives the standard deviation of the averaged measurements.

Tested on: A549
Experiment: relative viability (normalised to negative control = 1, bortezomib = 0) (fraction); higher = less cytotoxic
Settings: inflammatory serum-free RHB-A with cytokines + LPS, 5 d + 24 h CellTiter-Blue
[1] = compound 30 nM, GSK126 pretreatment: 5 uM GSK126
[2] = compound 30 nM, GSK126 pretreatment: none (vehicle)
[3] = compound 300 nM, GSK126 pretreatment: 5 uM GSK126
[4] = compound 300 nM, GSK126 pretreatment: none (vehicle)

## CC(C)c1cnn2c(NCc3ccccc3)cc(NCCCCCCN)nc12 [BS-181 hydrochloride]
[1]
  relative viability: 0.804 ± 0.083
[2]
  relative viability: 0.821 ± 0.11
[3]
  relative viability: 0.853 ± 0.063
[4]
  relative viability: 0.895 ± 0.049

## C=CC(=O)Nc1cccc(Oc2nc(Nc3ccc(N4CCN(C)CC4)cc3OC)ncc2Cl)c1
[1]
  relative viability: 0.978 ± 0.051
[2]
  relative viability: 0.897 ± 0.034
[3]
  relative viability: 0.782 ± 0.086
[4]
  relative viability: 0.87 ± 0.095

## COC(=O)c1ccc2c(C(=Nc3ccc(N(C)C(=O)CN4CCN(C)CC4)cc3)c3ccccc3)c(O)[nH]c2c1 [BIBF1120(Vargatef)]
[1]
  relative viability: 0.825 ± 0.044
[2]
  relative viability: 0.812 ± 0.16
[3]
  relative viability: 0.844 ± 0.13
[4]
  relative viability: 1.01 ± 0.18
